# This is a sample that favours compounds with a hit; in the whole collection about 3% have one here.
# L929 necroptosis = L929 zVAD cell death inhibition | 220,000 compounds, 0.38% hits | viability rescue, % at 10 µM | L929 zVAD necroptosis rescue, ATP luminescence, 24 h; with zVAD 60 µM;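 active means activation, scaled between plate controls, above about 75%, limit read from the data; inactive means activation under that limit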;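 further: 0% = zVAD with DMSO and 100% = DMSO alone without zVAD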
# 14-3-3 Bad inh = disrupts binding of bovine 14-3-3 zeta to phospho-Bad peptide. P63103. TR-FRET 14-3-3zeta/Dy647-pBad peptide displacement, 1 h. inhibition, % at 21.7 µM. 220,000 compounds, 0.71% hits;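 active means inhibition above about 70%, limit read from the data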;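 further: 0% = full 14-3-3 plus peptide FRET controls and 100% = background without 14-3-3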
# Target sequence (P63103 whole entry, looked up): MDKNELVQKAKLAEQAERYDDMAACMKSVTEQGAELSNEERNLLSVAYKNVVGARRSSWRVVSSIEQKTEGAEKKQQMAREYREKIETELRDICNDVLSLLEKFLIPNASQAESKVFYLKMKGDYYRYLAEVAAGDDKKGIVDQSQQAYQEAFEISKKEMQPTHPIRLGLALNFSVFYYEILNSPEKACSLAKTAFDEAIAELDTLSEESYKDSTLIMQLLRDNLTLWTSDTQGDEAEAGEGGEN
# Efa HMGR inh = blocks class II HMG-CoA reductase of Enterococcus faecalis. inhibition, % at 10 µM. purified E. faecalis HMGR, NADPH absorbance 340 nm kinetic. 190,000 compounds, 0.41% hits;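 active means inhibition above a set limit, the median over all tested compounds plus 3 SD, cut at about 9.5% in these data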;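 further: enzyme runs in reverse so mevalonate oxidation gives rising NADPH absorbance; 0% = complete reaction with DMSO and 100% = background rate lacking mevalonate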
# TNF necrop inh = TNF-alpha cell death inhibition in Jurkat FADD-/- cells | Jurkat FADD-/- TNF necroptosis rescue, ATP luminescence, 24 h; 0 = TNF only, 100 = no-TNF cells | activation (protection from cell death), % at 10 µM | 220,000 compounds, 0.068% hits | AID 463075;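 active means activation, meaning protection from cell death, of at least 50% relative to plate controls; inactive means activation below 50%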;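 further: necroptosis triggered by 40 ng/mL TNF-alpha added together with compound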
# ROMK primary = modulators of human ROMK potassium channel; Tet-inducible ROMK, thallium flux fluorescence; actives lie on both sides; B-score at 10 µM; 130,000 compounds, 2% hits;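 active means signal ratio slope over the read window, or its plate-corrected B-score, at least 3 SD from the plate mean, either direction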;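 further: B-score of the F/F0 ratio slope over 7 to 12 s after thallium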
# Target sequence (P48048 whole entry, looked up): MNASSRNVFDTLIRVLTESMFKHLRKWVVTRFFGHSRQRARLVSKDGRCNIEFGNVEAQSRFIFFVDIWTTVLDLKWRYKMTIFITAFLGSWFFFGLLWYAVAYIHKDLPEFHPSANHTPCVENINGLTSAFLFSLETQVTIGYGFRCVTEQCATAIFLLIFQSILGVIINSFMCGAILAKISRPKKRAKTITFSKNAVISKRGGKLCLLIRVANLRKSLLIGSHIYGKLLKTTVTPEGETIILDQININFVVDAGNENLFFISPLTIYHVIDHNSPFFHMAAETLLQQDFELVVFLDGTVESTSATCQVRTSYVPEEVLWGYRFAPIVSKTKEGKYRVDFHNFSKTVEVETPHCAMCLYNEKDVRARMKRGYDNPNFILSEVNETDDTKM
# Calpain2 inh = inhibitors of pig calpain II; purified calpain II, fluorogenic peptide substrate, 30 min; AID 1236; 220,000 compounds, 0.37% hits; inhibition, % at 16 µM;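 active means inhibition above about 50%, limit read from the data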
# * marks the source's active call; other numbers are inactive results; i = inactive; . = not tested or not shown; [ ] = another dose, or the depositor's remark.
SMILES,L929 necroptosis,14-3-3 Bad inh,Efa HMGR inh,TNF necrop inh,ROMK primary,Calpain2 inh
CC(C)Cn1c(N)c(C(=O)COC(=O)c2ccc(Cl)cc2)c(=O)n(C)c1=O,-0.5,-9.0,-0.6,-1.7,0.781,81.2*
CCCCOC(=O)Sc1nc2ccccc2o1,0.1,26.2,-1.2,-1.8,.,-26.0
CC[C@H](C)[C@H](NC(N)=O)C(=O)Nc1ccc(C)cc1,0.1,-0.2,-2.0,0.8,0.633,15.5
CCCC(=O)OCC(=O)Nc1ccc2c(c1)OCO2,1.9,1.3,1.5,0.3,-0.249,0.1
COc1cccc2sc(Nc3nc(-c4cc5ccccc5oc4=O)cs3)nc12,-0.4,94.4*[fluorescence artefact?],-0.6,-9.4,.,-129.0
C=CCn1c(C)cc(C2=NNC(=NCc3ccccc3)SC2)c1C,5.5,-4.5,-5.0,0.6,-0.728,-57.0
Cc1ccc(S(=O)(=O)N2CCCC(C(=O)NCc3ccco3)C2)cc1Cl (centres undefined),-0.1,1.6,12.5*,-1.9,.,0.4
O=C(NC1CC1)c1cc(-c2ccco2)nc2ccccc12,0.2,83.1*,.,-0.2,0.497,-323.5
CC(=O)N1CCN(C(=O)CC2OC(=O)c3ccccc32)CC1 (centres undefined),-0.2,-1.1,0.4,-1.2,.,-6.3
COc1ccc(OC)c(NC(=O)C(=O)NNC(=O)COc2ccc(Br)cc2C)c1,-0.8,14.2,-0.9,0.3,1.61*,-104.9
CCOC(=O)c1cc(C)n(Cc2ccc(OCC)c(OC)c2)c1C,-0.6,0.5,-3.6,-0.3,0.337,-37.3
O=C(Cc1ccc(Br)cc1)Nc1ncc([N+](=O)[O-])s1,0.1,11.8,.,18.7,-0.153,8.3
CS(=O)(=O)N1CCN(c2ccc([N+](=O)[O-])c(NCc3ccc(Cl)cc3)c2)CC1,-0.1,71.5*,-0.4,0.7,.,9.6
Cn1c(N)c(C(=O)COC(=O)c2ncc(Cl)c(Cl)c2Cl)c(=O)n(C)c1=O,66.8,-14.4,-5.1,-2.3,0.421,61.9*
COC(=O)[C@H](C)NC(=O)Nc1ccc(OC)c(OC)c1,0.1,1.6,-5.7,-1.9,.,-21.7
Cc1nc(N)c(CC(Br)CBr)c(Cl)n1 (centres undefined),-0.5,-4.8,.,0.8,.,-18.0
O=C(OC(C(=O)NCc1ccco1)c1ccc(Cl)cc1)c1cccs1 (centres undefined),-0.9,1.5,.,10.8,.,7.4
CN(C)S(=O)(=O)c1cccc(NC(=O)Cn2cc(C(F)(F)F)cc(Cl)c2=O)c1,1.4,-4.3,16.4*,2.2,0.164,-14.7
CCC1=[N+](CC(=O)c2ccc(C)cc2)CCn2c(C)ccc21,-0.3,0.4,0.3,-1.2,.,-5.9
CCOc1ccc(-c2nc3ccccc3c(=O)o2)cc1,0.3,-9.5,12.5*,-0.5,0.74,-32.9
COC(=O)Cn1c2ccc(OC)cc2c2nc(C)sc21,0.9,-14.3,.,3.6,.,22.6
COC(CNc1ncnc2c1cnn2C)OC,0.9,-4.3,-1.9,2.6,0.939,-1.3
CN1CCN(C(=O)C2=C[C@@H](C3CC3)C[C@@H](OCc3ccc(CO)cc3)O2)CC1,-1.1,3.1,9.8*,0.3,.,-2.0
CCCCNC(=O)c1cccc2c(=O)c(C)c(-c3ccccc3)oc12,0.3,6.3,-5.3,-3.2,.,-3.1
COc1ccc(N/C(=C(/C(Cl)=C(Cl)Cl)[N+](=O)[O-])n2nnc3ccccc32)cc1,-0.2,78.6*,-3.8,-0.2,-1.62,i
SMILES,L929 necroptosis,14-3-3 Bad inh,Efa HMGR inh,TNF necrop inh,ROMK primary,Calpain2 inh
CC(CC(=O)Nc1ncc([N+](=O)[O-])s1)c1ccccc1 (centres undefined),0.3,0.4,-6.0,0.3,-4.35*,-3.0
CN(c1ccccc1)c1ccc(/C=C(\C#N)c2nnc3n2CCCCC3)cc1[N+](=O)[O-],0.5,14.4,-6.2,1.6,.,-60.5
Cc1ccc(S(=O)(=O)N(C)CCCC(=O)NC(C)(C)C)cc1,1.3,-1.7,11.9*,0.8,0.46,8.3
O=C1NC(=S)S/C1=C/c1ccc(N2CCOCC2)o1,14.1,-22.2,-4.7,-2.5,-3.34*,0.5
O=C(O)c1cccc(-n2cccc2/C=C2/NC(=O)N(c3ccc(Cl)cc3)C2=O)c1,1.0,93.9*,10.1*,1.0,1.39,-3.2
N#C/C(=C\c1cccnc1)c1nc2ccccc2[nH]1,0.3,3.3,.,-13.3,.,-18.8
COc1ccc(S(=O)(=O)N(c2onc(C)c2Cl)S(=O)(=O)c2ccc(OC)c(OC)c2)cc1OC,0.0,77.7*,1.4,-2.7,.,7.3
Cc1cc(=O)n(CC(C)C)c(O)c1C#N,-0.1,74.5*,1.2,-1.4,.,-27.0
COc1cccc(C=NCCNC(=O)c2nonc2N)c1O,-0.2,-6.8,-5.3,-1.2,0.403,101.1*
O=C(NC(=S)N1CCOCC1)c1cc2ccccc2o1,-0.5,-8.6,-2.1,0.5,0,3.7
COC(=O)CNC(=O)c1sc2ncn(CC(=O)Nc3ccc(C)c(Cl)c3)c(=O)c2c1C,6.6,-12.0,0.5,4.8,0.355,51.6*
CCOC(=O)C1CCCc2c1[nH]c1ccc(Cl)cc21 (centres undefined),4.6,-13.3,-2.8,1.6,.,-11.7
N#C/C(=C1/C(=O)Nc2ccc(Br)cc21)c1ccccn1,0.0,-11.4,2.9,3.9,-1.56,-12.7
O=c1[nH]c(-c2ccccc2Cl)nc2c1sc(=S)n2-c1ccccc1,3.5,70.7*,-1.7,-0.4,-0.0928,48.4
COc1ccc(C(=O)/C(C#N)=N/Nc2cccc([N+](=O)[O-])c2)cc1,-2.9,-0.7,-3.4,-7.9,7.59*,39.3
O=S(=O)(c1cccs1)N1CCN(CC(O)COC2CCCc3ccccc32)CC1 (centres undefined),-0.1,78.8*,-2.0,-0.7,.,-8.6
CC(C)CCN(C(=O)Nc1ccccc1)C(C)c1cccs1 (centres undefined),-0.4,-7.0,-1.1,0.2,0.0757,50.9*
CCC(Oc1ccccc1)C(=O)Nc1ncc([N+](=O)[O-])s1 (centres undefined),11.3,-2.2,2.5,-1.0,-0.584,-30.4
C=CCN1C=CC=C/C1=C1\SC(=S)N(C)C1=O,3.6,-7.0,0.9,0.1,-0.0151,-6.9
O=C(c1ccc(-n2cccc2)cc1)N1CCN(Cc2ccccc2)CC1,0.1,91.3*,0.1,-2.9,.,24.7
O=C(Cn1cnc2ccc(Br)cc2c1=O)c1cccs1,0.7,-6.8,-1.6,73.6*,.,29.7
CC(C)(CO)NC(=O)CC1C(=O)NCCN1CC(c1ccccc1)c1ccccc1 (centres undefined),1.9,-3.9,10.3*,1.1,-0.0283,-30.6
CCOc1ccc(C(=O)NCC(=O)OCC(=O)Nc2ccc(C)c(S(=O)(=O)N(C)C)c2)cc1,2.6,-7.7,-5.4,-0.8,-0.144,-16.7
O=C(N/N=C/c1ccc(OC(F)F)cc1OC(F)F)NC1CCCCC1,43.2,-1.2,-1.1,0.7,0.611,34.2
CCCSc1cc(N2CCOCC2)nc(-c2ccccc2Cl)n1,0.5,7.9,-0.6,-0.3,-0.615,22.6
CCN1CC=C2C(C#N)=C(N)C(C#N)(C#N)[C@H](c3cccc(OC)c3OC)[C@H]2C1,-0.4,.,-1.3,-8.6,.,.
O=C(O)c1cn(C2CCCCC2)c2ccccc2c1=O,-0.2,3.4,.,0.8,-0.548,11.8
